Results from PubChem BioAssay (NCATS).
“And” between values parts separate entries of the source, which are not always exact repeats. Identical values can stand only once. Records with an inconclusive call do not appear. Unmarked numbers belong to inactive results. The source made the active and inactive calls. Calls follow the shape of the dose curve; as a rule, active = well fitted curve in the direction sought with a large enough effect; inconclusive = small, poorly fitted or top-dose-only effect, or another doubt; inactive = no such curve, though single readings can be large; an effect the other way counts as inactive or inconclusive. Square brackets hold non-standard residues; d marks the D form. Peptide text beside a SMILES is read from it. * marks the point of attachment. Nva = CCC[C@H](N)C(=O)O; Cbz = O=C(OCc1ccccc1)*

Assays:
[1] = Viability qHTS for spleen associated tyrosine kinase inhibitor (SYKi) naive MV4-11 cells (AID 1963823); also: nearly all actives have a fitted effect of over 40% in size
How it was run: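 qHTS, SYK inhibitor-naive MV4-11; 500 cells/well; 72 hr compound exposure, 37 C; CellTiter-Glo added, 10 min RT; luminescence read.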

[2] = Viability qHTS for spleen associated tyrosine kinase inhibitor (SYKi) drug resistant MV4-11 cells (AID 1963824); also: nearly all actives have a fitted effect of over 35% in size
How it was run: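 SYK-inhibitor-resistant MV4-11 AML cells were seeded at 500 per well onto compound and cultured 72 hours (37 °C, 5% CO2). CellTiter-Glo was then added, and after 10 min at room temperature, luminescence gave viability.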

[3] = Quantitative highthroughput screen to assess conditional lethalithy of NOMO1 cells grown in RPMI1640 with untreated serum (RPMI+s) (AID 1963876); also: nearly all actives have a fitted effect of over 35% in size;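 as to Viability: 100% = DMSO wells and 0% = empty wells without cells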
How it was run: (§1)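 Each medium arm—HPLM with 10% dialyzed FBS, or RPMI1640 with 5 mM glucose and 10% untreated or dialyzed FBS—was screened against an 11-point, 3-fold compound titration for 48 h at 37 °C, with CellTiter-Glo luminescence as endpoint.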

[4] = Quantitative highthroughput screen to assess conditional lethalithy of NOMO1 cells grown in RPMI1640 with dialyzed fetal bovine serum (RPMI+ds) (AID 1963877); also: nearly all actives have a fitted effect of over 30% in size;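 as to Viability: series mostly up to about 46 µM; 100% = DMSO control wells and 0% = empty wells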
How it was run: as §1

[5] = Quantitative highthroughput screen to assess conditional lethalithy of NOMO1 cells grown in Human Plasma-Like Medium with dialyzed fetal bovine serum (HPLM+ds) (AID 1963878); also: nearly all actives have a fitted effect of over 35% in size;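 as to Viability: 100% = DMSO wells and 0% = empty wells on each plate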
How it was run: as §1

[6] = Quantitative highthroughput screen to assess conditional lethalithy of P12 Ichikawa cells grown in Human Plasma-Like Medium with dialyzed fetal bovine serum (HPLM+ds) (AID 1963879); conditions: Potency: viability; also: nearly all actives have a fitted effect of over 35% in size; as to Viability: series mostly up to about 46 µM
How it was run: as §1

[7] = Quantitative highthroughput screen to assess conditional lethalithy of P12 Ichikawa cells grown in RPMI1640 with dialyzed fetal bovine serum (RPMI+ds) (AID 1963880); conditions: Potency: P12-Ichikawa viability; also: nearly all actives have a fitted effect of over 35% in size;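 as to Viability: 100% = DMSO wells and 0% = empty wells on each plate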
How it was run: as §1

[8] = Quantitative highthroughput screen to assess conditional lethalithy of P12 Ichikawa cells grown in RPMI1640 with untreated serum (RPMI+s) (AID 1963881); conditions: Potency: viability; also: nearly all actives have a fitted effect of over 35% in size;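 as to Viability: series mostly up to about 46 µM; 100% = DMSO wells and 0% = empty wells without cells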
How it was run: as §1

[9] = Quantitative highthroughput screen to assess conditional lethalithy of SEM cells grown in Human Plasma-Like Medium with dialyzed fetal bovine serum (HPLM+ds) (AID 1963882); also: nearly all actives have a fitted effect of over 35% in size; as to Viability: series mostly up to about 46 µM
How it was run: as §1

[10] = Quantitative highthroughput screen to assess conditional lethalithy of SEM cells grown in RPMI1640 with unreated serum (RPMI+s) (AID 1963883); also: nearly all actives have a fitted effect of over 35% in size;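 as to Viability: 100% = DMSO wells and 0% = empty wells without cells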
How it was run: as §1

[11] = Quantitative highthroughput screen to assess conditional lethalithy of SEM cells grown in RPMI1640 with dialyzed fetal bovine serum (RPMI+ds) (AID 1963884); also: nearly all actives have a fitted effect of over 35% in size;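 as to Viability: series mostly up to about 46 µM; 100% = DMSO control wells and 0% = empty wells without cells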
How it was run: as §1

[12] = Cellular viability qHTS for adrenocortical cancer (ACC) cell line SW-13 (AID 1963989); conditions: SW-13 ACC cells viability, CellTiter-Glo, 48 h; activity (max response): stronger effect = lower value; also: nearly all actives have a fitted effect of over 65% in size;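 as to activity (max response): cells grown in serum-free medium with ITS supplement; % is scaled to controls: 0 for no effect and ±100 for the full control effect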
How it was run: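 Luminescent ATP read-out (CellTiter-Glo, 20 min at room temperature) measured metabolically competent SW-13 cells after 48 h compound treatment. Final concentrations spanned up to 46 uM; bortezomib served as positive control.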

[13] = Cellular viability qHTS for adrenocortical cancer (ACC) cell line NCI-H295R (AID 1963990); also: nearly all actives have a fitted effect of over 60% in size
How it was run: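 IC50 and maximal efficacy derive from four-parameter logistic modelling of titration curves, with reads scaled between DMSO-only wells (0%) and doxorubicin hydrochloride (100% inhibition). Compounds spanned up to 46 uM over 48 h.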
Potency is read from the fitted curve at half-maximal effect.

SMILES	Potency [1]	Potency [2]	Potency [3]	Potency [4]	Potency [5]	Potency [6]	Potency [7]	Potency [8]	Potency [9]	Potency [10]	Potency [11]	Potency [12]	Potency [13]	activity (max response) [12]
CCC[C@@H](C=O)NC(=O)[C@H](CC(C)C)NC(=O)[C@H](CC(C)C)NC(=O)OCc1ccccc1 (Cbz-Leu-Leu-[Nva]-aldehyde)	742 nM (active)	934 nM (active)	1.32 µM (active)	2.64 µM (active)	1.87 µM (active)	3.32 µM (active)	3.32 µM (active)	2.64 µM (active)	2.35 µM (active)	0.526 µM (active)	1.48 µM (active)	2 µM (active)	1.58 µM (active)	–
CC(C)NCC(O)c1ccc(NS(C)(=O)=O)cc1 (configuration not stated)	inactive	inactive	inactive	inactive	inactive	inactive	inactive	inactive	inactive	inactive	inactive	–	inactive	2.53%
Nc1nc(-c2nn(Cc3ccccc3F)c3ncccc23)nc(N)c1N1CCOCC1	inactive	inactive	inactive	inactive	inactive	inactive	inactive	inactive	inactive	inactive	inactive	–	inactive	8.84%
Cc1cnc(Nc2ccc(CN3CCOCC3)cc2)nc1Nc1cccc(S(=O)(=O)NC(C)(C)C)c1	164 nM (active)	372 nM (active) and 326 nM (active)	4.18 µM (active)	4.69 µM (active)	4.69 µM (active)	2.96 µM (active)	4.18 µM (active)	4.18 µM (active)	0.743 µM (active)	0.469 µM (active)	0.166 µM (active)	15.8 µM (active)	4.47 µM (active)	–
O=C(NC1CCNCC1)c1[nH]ncc1NC(=O)c1c(Cl)cccc1Cl	590 nM (active)	411 nM (active)	1.32 µM (active)	1.18 µM (active)	1.18 µM (active)	1.66 µM (active)	2.35 µM (active)	1.48 µM (active)	1.05 µM (active)	1.32 µM (active)	1.32 µM (active)	1.12 µM (active)	–	–
CN(C)Cc1c(C(=O)NCCOc2ccc(C(=O)NO)cc2)oc2ccccc12	326 nM (active) and 296 nM (active)	259 nM (active) and 235 nM (active)	4.18 µM (active)	4.18 µM (active)	4.18 µM (active)	2.35 µM (active)	2.96 µM (active)	2.09 µM (active)	1.18 µM (active)	1.32 µM (active)	1.48 µM (active)	1.26 µM (active)	0.794 µM (active)	–
Cc1ccc(-c2ncn(-c3ccc(Nc4nccc(-c5cccc(N6CCOCC6)c5)n4)cc3)n2)cn1	2350 nM (active)	2350 nM (active)	0.372 µM (active)	0.372 µM (active)	0.296 µM (active)	0.296 µM (active)	0.372 µM (active)	0.296 µM (active)	0.235 µM (active)	0.118 µM (active)	0.148 µM (active)	–	–	11.5%
CN1CC[C@@H](c2c(O)cc(O)c3c(=O)cc(-c4ccccc4Cl)oc23)[C@@H](O)C1	525 nM (active)	296 nM (active)	0.469 µM (active)	0.418 µM (active)	0.264 µM (active)	0.743 µM (active)	0.59 µM (active)	0.662 µM (active)	0.372 µM (active)	0.418 µM (active)	0.469 µM (active)	2.24 µM (active)	1.26 µM (active)	–
